Sampled rows, rich in hits. Any-hit rate of the full collection: about 9%.
G9a block: qHTS Assay for Inhibitors of Histone Lysine Methyltransferase G9a | G9a H3K9 monomethylation, AlphaScreen, 2 h | AID 504332, 2011 | Histone-lysine N-methyltransferase EHMT2 (Homo sapiens), Q96KQ7 | Potency, µM (titrated, usually from 102 µM), hits mostly inhibitors | 350,000 tested, 8.8% active; also: nearly all actives have a fitted effect of over 75% in size
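Quantitative HTS format: methyltransferase activity on a biotin-tagged H3K9 peptide is measured by AlphaScreen, using a rabbit anti-monomethyl-H3K9 antibody with streptavidin donor and anti-IgG acceptor beads. Final levels are 20 nM enzyme, 500 nM peptide, 20 uM SAM; 2 h RT.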
BAZ2B inh: qHTS Assay for Inhibitors of BAZ2B; Bromodomain adjacent to zinc finger domain protein 2B (Homo sapiens), Q9UIF8; AlphaScreen BAZ2B-H3K14Ac peptide displacement; Potency, µM (highest dose often 114 µM), most hits filed as inhibitors; 360,000 tested, 4.4% active; AID 504333, 2011; also: nearly all actives have a fitted effect of over 60% in size
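AlphaScreen luminescence quantifies BAZ2B engagement of H3K14Ac peptide; the protein and biotinylated peptide are both at 50 nM final, buffer PBS pH 7.4 with 0.01% Tween-20, all steps at room temperature.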
PLK1 PBD block: qHTS for Inhibitors of PLK1-PDB (polo-like kinase 1 - polo-box domain): Primary Screen; Plk1 PBD binding of FITC phosphopeptide, fluorescence polarization; Potency, µM, most hits filed as inhibitors; 360,000 tested, 2.8% active; also: series mostly up to about 57 µM; nearly all actives have a fitted effect of over 65% in size
Target sequence (P53350 whole entry, looked up, the tested form may be a part): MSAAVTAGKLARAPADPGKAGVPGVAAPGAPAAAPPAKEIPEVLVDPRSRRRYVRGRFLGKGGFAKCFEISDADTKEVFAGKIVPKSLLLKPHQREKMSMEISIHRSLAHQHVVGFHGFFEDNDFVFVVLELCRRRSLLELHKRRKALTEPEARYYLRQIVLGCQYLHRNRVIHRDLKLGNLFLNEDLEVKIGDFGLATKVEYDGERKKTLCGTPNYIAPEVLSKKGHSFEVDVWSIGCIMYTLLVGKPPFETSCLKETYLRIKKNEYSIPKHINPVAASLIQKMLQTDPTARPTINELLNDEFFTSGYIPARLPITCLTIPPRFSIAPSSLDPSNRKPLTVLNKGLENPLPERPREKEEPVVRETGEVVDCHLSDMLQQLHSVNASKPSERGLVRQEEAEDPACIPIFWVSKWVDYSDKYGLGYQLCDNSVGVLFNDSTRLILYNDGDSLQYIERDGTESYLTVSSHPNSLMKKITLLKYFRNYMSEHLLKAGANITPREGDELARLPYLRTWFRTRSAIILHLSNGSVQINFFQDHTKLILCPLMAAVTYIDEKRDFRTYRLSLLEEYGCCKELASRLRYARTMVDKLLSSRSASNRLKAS
HP1b chromo inh: HTS for Inhibitors of HP1-beta Chromodomain Interactions with Methylated Histone Tails; Chromobox protein homolog 1 (Homo sapiens), P83916; AlphaScreen HP1-beta / biotin-H3K9me3 peptide binding; Potency, µM (top dose mostly 114 µM), usual class: inhibitors; 390,000 tested, 0.56% active; AID 540317, 2011; also: nearly all actives have a fitted effect of over 70% in size
Target sequence (P83916 whole entry, looked up): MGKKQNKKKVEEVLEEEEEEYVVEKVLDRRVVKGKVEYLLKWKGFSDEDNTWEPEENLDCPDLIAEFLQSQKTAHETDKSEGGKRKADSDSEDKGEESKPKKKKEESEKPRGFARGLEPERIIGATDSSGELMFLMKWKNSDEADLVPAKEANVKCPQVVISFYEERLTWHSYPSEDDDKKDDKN
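AlphaScreen: HP1-beta (50 nM) preformed 30 min with biotin-H3(1-18)K9me3 peptide (50 nM) in PBS pH 7.4, 0.01% Tween-20. Compound added for 30 min at RT, then streptavidin donor/nickel chelate acceptor beads (10 ug/mL) for 30 min.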
JMJD2A Tudor inh: qHTS Assay for Inhibitors of JMJD2A-Tudor Domain; Lysine-specific demethylase 4A (Homo sapiens), O75164; AlphaScreen JMJD2A-Tudor / H3K4me3 peptide binding; Potency, µM (highest dose often 114 µM), hits mostly inhibitors; 390,000 tested, 4.4% active; AID 504339, 2011; also: nearly all actives have a fitted effect of over 50% in size
ALOX12 inh: Primary qHTS assay for inhibitors of human arachidonate 12S-lipoxygenase (ALOX12): Round 2. Polyunsaturated fatty acid lipoxygenase ALOX12 (Homo sapiens), P18054. purified 12hLO, xylenol orange hydroperoxide absorbance. Potency, µM (top dose mostly 108 µM), most hits filed as inhibitors. 580,000 tested, 1.1% active
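Purified human 12hLO at 150 nM in 25 mM Hepes, 0.01% Triton X-100, pH 7.0, preincubated 15 min at room temperature with compound. Reaction started with 40 uM arachidonic acid, 30 min at room temperature. Hydroperoxide measured by Fe-xylenol orange, 573/405 nm absorbance ratio.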
Of the large screens only hits and unclear results are named; the others gave an inactive call; ! = not active in a repeat. Calls follow the shape of the dose curve; as a rule, active = well fitted curve in the direction sought with a large enough effect; inconclusive = small, poorly fitted or top-dose-only effect, or another doubt; inactive = no such curve, though single readings can be large; an effect the other way counts as inactive or inconclusive.

CCn1c(-c2cccnc2)n[nH]c1=S	BAZ2B inh inconclusive, JMJD2A Tudor inh 22.4µM
Cn1c(C(C#N)/C(=N\S(=O)(=O)c2cccs2)c2ccccc2)nc2ccccc21 (stereo unspecified)	ALOX12 inh inconclusive
Cc1nc2ccccc2c2oc(C(=O)N3CCN(C4CCCCC4)CC3)cc12	none
Cc1[nH]n(-c2ccccc2)c(=O)c1/C=N/n1c(C)nc2ccccc2c1=O	G9a block 3.2µM
Cc1ccc(C)c(N2CCN(C(=O)c3ccc(N4CCOCC4)c([N+](=O)[O-])c3)CC2)c1	G9a block 45µM, BAZ2B inh inconclusive, HP1b chromo inh 45µM, JMJD2A Tudor inh 56µM
CC(=O)NCCc1nc2ccccc2n1CCc1ccccc1	none
CCC1CCCCN1C(=O)COc1ccccc1NC(C)=O (stereo unspecified)	G9a block 45µM, ALOX12 inh inconclusive
Cc1ccc2[nH]c(O)c(N=Nc3ccccc3C)c2c1	G9a block 8.91µM, BAZ2B inh inconclusive, HP1b chromo inh 70.8µM, JMJD2A Tudor inh inconclusive, ALOX12 inh inconclusive
COCCNC(=O)C1CCC(Cn2c(=S)[nH]c3ccccc3c2=O)CC1 (stereo unspecified)	G9a block inconclusive, JMJD2A Tudor inh 79µM
CN(C)c1ccc(C(C(=O)NCC2CCCO2)N(Cc2ccccc2)C(=O)c2snc(C(N)=O)c2N)cc1 (stereo unspecified)	BAZ2B inh inconclusive, JMJD2A Tudor inh inconclusive
Cc1c(C(=O)NNC(=S)Nc2cccc(Cl)c2)nnn1-c1ccccc1	G9a block 11µM, BAZ2B inh 56µM, JMJD2A Tudor inh inconclusive
COc1ccc(CN2CCN(Cc3ccc4ccccc4c3)CC2)cc1OC	BAZ2B inh 16µM, HP1b chromo inh 25µM, JMJD2A Tudor inh 2.8µM, ALOX12 inh inconclusive
Cc1cccc(OCC(=O)N(Cc2cccs2)C2CCS(=O)(=O)C2)c1C (stereo unspecified)	G9a block 50µM
Cc1oc2ncnc(N3CCOCC3)c2c1C(=O)N1CCN(c2cccc(C(F)(F)F)c2)CC1	none (no result: PLK1 PBD block)
Nc1ccccc1Sc1ccc(C(=O)c2ccccc2C(=O)O)cc1[N+](=O)[O-]	G9a block 20µM, PLK1 PBD block inconclusive, JMJD2A Tudor inh inconclusive, ALOX12 inh inconclusive
Cc1ccc(/C=N/NC(=O)c2cccc(S(=O)(=O)Nc3cccc(Cl)c3)c2)o1	none
Cc1cc2oc(=O)cc(CN(C)Cc3ccccc3)c2cc1C(C)C	none
COc1cc2c(cc1OC)C(COc1ccccc1OC)N(C(=O)c1ccc(S(=O)(=O)N(C)C)cc1)CC2 (stereo unspecified)	BAZ2B inh inconclusive (no result: PLK1 PBD block)
Cc1ccc(N2CCN(C(=S)c3ccc(-c4ccccc4[N+](=O)[O-])o3)CC2)cc1	G9a block 7.1µM, BAZ2B inh 10µM, PLK1 PBD block 9.5µM, HP1b chromo inh 14µM, JMJD2A Tudor inh 32µM, ALOX12 inh inconclusive
Cc1cc(N=Nc2ccc(Cl)cc2)cc(CN2CCCC2)c1O	BAZ2B inh 10µM, HP1b chromo inh 20µM, JMJD2A Tudor inh 28.2µM, ALOX12 inh inconclusive (no result: G9a block)
Cc1ccc(CNC(=O)Cn2c(C)cc3nc4n(c(=O)c32)CCCCC4)cc1	none (no result: G9a block, BAZ2B inh, PLK1 PBD block, HP1b chromo inh, JMJD2A Tudor inh)
O=C(COc1ccccc1)NCC(c1ccc(Cl)cc1)N1CCOCC1 (stereo unspecified)	none (no result: PLK1 PBD block)
Cc1cc(NC(=O)Nc2nc3c(s2)CCCCCC3)ccc1Br	none (no result: PLK1 PBD block)
O=C(NNC(=O)c1sccc1-n1cccc1)c1ccccc1	PLK1 PBD block 23.8µM
S=c1[nH]nc(COc2cccc(Cl)c2)n1Cc1ccccc1	none
CC(C)(C)C1CC=C2C(C#N)=C(N)C(C#N)(C#N)C(c3cccs3)C2C1 (stereo unspecified)	G9a block 50µM, BAZ2B inh inconclusive (no result: PLK1 PBD block, HP1b chromo inh, JMJD2A Tudor inh, ALOX12 inh)
CCC(C)NC(=O)c1cc(C)no1 (stereo unspecified)	PLK1 PBD block 29.9µM, HP1b chromo inh inconclusive
CSc1nnc(C(C)(C)C)c(=O)n1/N=C/c1ccccc1O	PLK1 PBD block 23.8µM
CCOC(=O)c1c(C)n(-c2ccc(C)cc2)c2c(C(C(C)=O)C(=O)O)c(Br)c(O)c(O)c12 (stereo unspecified)	G9a block inconclusive, PLK1 PBD block inconclusive, HP1b chromo inh inconclusive
O=C(Cc1ccc(Cl)cc1)NNC1CC(=O)N(c2ccc3ccccc3c2)C1=O (stereo unspecified)	none
CC/C=C\C/C=C\C/C=C\CCCCCCCCCCCC(=O)O	none (no result: BAZ2B inh, PLK1 PBD block, HP1b chromo inh, JMJD2A Tudor inh)
CCOC(=O)CNC(=O)CSc1nnc(-c2cccc(C)c2)n1-c1ccc(OC)cc1	none
O=C(N/N=C/c1ccc(O)c(Br)c1)c1cc2c(ccc3ccccc32)o1	none
O=C(Nc1ccc(Cl)cc1)[C@@H]1[C@@H]2C(=O)N(c3ccc4ccccc4c3)C(=O)[C@@H]2[C@H]2C=CC=NN21	G9a block 3.16µM, BAZ2B inh inconclusive, JMJD2A Tudor inh 63.1µM, ALOX12 inh 17.8µM
O=C(NCc1ccccn1)C1CCN(Cc2cccc(OCc3ccccc3)c2)CC1	BAZ2B inh inconclusive, HP1b chromo inh inconclusive, JMJD2A Tudor inh 3.55µM
O=C1C(=O)N(CCCN2CCOCC2)C(c2ccc(F)cc2)/C1=C(\O)c1ccc2c(c1)OCCO2 (stereo unspecified)	G9a block 45µM
CCN(CC)S(=O)(=O)c1ccc(C)c(NC(=O)CNc2cccc(S(=O)(=O)N3CCCC3)c2)c1	none
CCOC(=O)C1CCN(Cc2ccccn2)CC1	G9a block 1.8µM, BAZ2B inh 50µM (no result: PLK1 PBD block, HP1b chromo inh, JMJD2A Tudor inh, ALOX12 inh)
CCCCCC(O)CCc1n[nH]c(=S)n1-c1ccccc1 (stereo unspecified)	G9a block 8.9µM, JMJD2A Tudor inh 20µM, ALOX12 inh inconclusive
Oc1ccc(NCc2ccc(OCc3ccccc3Cl)cc2)cc1	G9a block 3.2µM, BAZ2B inh inconclusive, HP1b chromo inh inconclusive, JMJD2A Tudor inh 50µM, ALOX12 inh inconclusive (no result: PLK1 PBD block)
CC1(c2ccccc2)NC(=O)N(CC(=O)Nc2nc(-c3ccccn3)cs2)C1=O (stereo unspecified)	BAZ2B inh 50µM, PLK1 PBD block inconclusive, JMJD2A Tudor inh 45µM
Cc1cc(C(=O)COC(=O)c2ccc3c(c2)OCO3)c(C)n1CC1CCCO1 (stereo unspecified)	G9a block 50µM, BAZ2B inh inconclusive
C/C(=N\NC(N)=O)c1ccc(-n2ccnc2)cc1	none
O=c1cc(-c2ccccc2)[nH]c2ccc(F)cc12	G9a block 79µM!
O=C(Nc1ccccc1)c1cc(-c2ccccn2)nc2ccccc12	none (no result: G9a block, BAZ2B inh, PLK1 PBD block, HP1b chromo inh, JMJD2A Tudor inh)

Source: PubChem
